mHTT CaM bind: mHTT-calmodulin interaction abrogation; P42858; AlphaScreen His-mHTT/GST-CaM binding, luminescence; inhibition, % at 15 µM; actives 3.6% (n = 190,000)
Pf apPOL inh: Pf-apPOL DNA polymerase inhibition. actives 0.25% (n = 210,000). inhibition, % at 10 µM. Recombinant Pf-apPOL, molecular beacon fluorescence, 1.5 h
A number is an active result; i = inactive; nt = no result shown; + = active, no number; ! = not active in a repeat. The entries come from a sample that favours hits as a whole. Cut-off read from the data, not from the text of the source: active = inhibition above about 50%; inactive = the rest.

SMILES	mHTT CaM bind	Pf apPOL inh
CC(C)C(=O)N1CCc2nc3cc(-c4ccccc4Cl)[nH]n3c(=O)c2C1	58	i
Cc1ccc(NC(=O)c2cc(N3C(=O)C=CC3=O)ccc2Cl)cc1C	92	i
CC1=C(C#N)C(=O)N(CCCO)C(=O)/C1=C\c1ccc(-c2cc(C)c(C)cc2[N+](=O)[O-])o1	79	i
COc1cccc2c1Oc1[nH]c(-c3ccc(OC)c(OC)c3OC)nc(=S)c1C2	i	i
CCOC(=O)N1CCN(C(=O)c2noc3c2CCCC3)CC1	i	i
Cc1ccc(C(=O)N/C(=C\c2ccco2)C(=O)N2CCN(c3ccccn3)CC2)cc1C	70	i
CCCCC(=O)NC(c1ccccc1Cl)c1cc([N+](=O)[O-])c2cccnc2c1O (stereo not drawn)	100	i
CCOc1cc([N+](=O)[O-])cc(/C=C2\SC(=O)NC2=O)c1O	i	71
CSc1ccccc1-c1nnc(NC(=O)CCOc2ccccc2)o1	i	i
COc1cccc(Oc2coc3cc(OC(=O)C(C)C)ccc3c2=O)c1	i	i
Cn1nc(C(=O)NCc2ccccc2)c2c1CCN(C(=O)C1CCCCC1)C2	85	i
C=C(C)Cn1c(SCC(=O)O)nnc1-c1ccco1	i	i
CC1=C(C(N)=O)C(c2ccccc2[N+](=O)[O-])n2nc(-c3cccc(Cl)c3)nc2N1 (stereo not drawn)	i	i
O=c1c2c(nc3cc(-c4ccc(Cl)cc4)[nH]n13)CCCC2	i	i
COc1cc(OC)c2c(-c3ccccc3)cc(=O)oc2c1C(CCN1CCOCC1)c1ccc2c(c1)OCO2 (stereo not drawn)	84.2	i
O=C1C(=O)N(Cc2cccc(C(F)(F)F)c2)c2ccccc21	i	i
COc1ccc(Br)cc1CNC(=O)CN1N=C(c2ccc(Cl)cc2)CCC1=O	52	i
CC(=O)C1=C(C)Nc2sc(C(=O)c3cccc([N+](=O)[O-])c3)c(N)c2C1c1cccnc1 (stereo not drawn)	57	i
CCc1c(C)nc2ccccc2c1SCCC(=O)O	i	i
O=C(NC1CC2CC1N(S(=O)(=O)c1ccc3c(c1)CCC3)C2)c1cccs1 (stereo not drawn)	i	i
Cc1ccccc1S(=O)(=O)N1CCc2c(c(COCc3ccccc3)nn2C)C1	60	i
O=C(Nc1ccccc1)N1CCc2[nH]cnc2C1c1ccncc1 (stereo not drawn)	i	i
O=S1(=O)N=C(Cc2ccccc2Br)Nc2ccccc21	i	i
CN(Cc1ccccc1)c1ncnc(N)c1[N+](=O)[O-]	i	92.3!
CNC(=O)c1cc2cc(Br)ccc2oc1=O	i	i
SMILES	mHTT CaM bind	Pf apPOL inh
CCC(Sc1nncn1C)C(=O)Nc1nc2c(s1)CCCC2 (stereo not drawn)	i	i
CN1CCN(Cc2cc([N+](=O)[O-])c(O)c3ncccc23)CC1	100.0	i
CCCN1CCCc2cc(CCNC(=O)COCC)ccc21	59	i
CCn1c(C2CCN(C(=O)c3cccc(Br)c3)C2)nc2cccnc21 (stereo not drawn)	i	i
O=C(CN1C(=O)/C(=C/c2ccccc2F)Sc2ccccc21)NCc1ccccn1	i	i
Cc1ccccc1N(C)S(=O)(=O)c1ccc2[nH]cc(C(=O)N3CCCCCC3)c(=O)c2c1	i	i
COc1ccc(C)cc1NC(=O)CN1CCC(c2nc(-c3ccc(F)cc3)no2)CC1	i	i
CSc1cccc(N=Cc2[nH]c3ccc(Br)c(Cl)c3c2O)c1	i	i
O=C(NCCc1ccc(F)cc1)C1CC(=O)N(CCc2c[nH]c3ccc(Cl)cc23)C1 (stereo not drawn)	i	i
COCC(=O)NC1CC(=O)N(C2CC2)C1 (stereo not drawn)	i	i
Cc1cccc(OCC(=O)N2CCC(c3cnn(-c4cccc(C)c4)c3)CC2)c1	i	i
CC(=O)Nc1cccc(N=Cc2cc(Cc3ccccc3)ccc2O)c1	95	i
O=c1[nH]c2ccsc2c(=O)n1-c1cccc(C(F)(F)F)c1	i	i
CCc1csc2nc(C)c(NC(=O)c3ccc(Cl)cc3)c(=O)n12	i	i
COc1ccccc1Nc1nc(-c2cccnc2)cs1	i	i
COc1ccc(C)c2sc(N3CCN(C(=O)CS(=O)(=O)c4ccccc4)CC3)nc12	i	i
Nc1nc(NC(=O)c2ccc(F)cc2)nn1-c1ccccc1	i	65
Cc1ccc(CNS(=O)(=O)c2ccc3[nH]c4c(c3c2)CCCC4)o1	50	i
O=[N+]([O-])c1cccc(S(=O)(=O)N2CCSC2c2ccccc2)c1 (stereo not drawn)	i	i
CCN(CC)S(=O)(=O)c1ccc2[nH]cc(C(=O)N3CCC4(CC3)OCCO4)c(=O)c2c1	i	i
O=S(=O)(Nc1nccs1)c1ccc2ccccc2c1	i	nt
C(=Cc1ccccc1)CSc1ccccn1	nt	i
CN1CCOc2ccc(NC(=O)NC3CC3)cc2C1=O	i	i
COc1ccc(OC)c(C2C=C(c3ccc(Br)cc3)Nc3nnnn32)c1 (stereo not drawn)	i	i
CCN(CC)c1ccc2cc(C(N)=O)c(=Nc3ccccc3C)oc2c1	54	i
SMILES	mHTT CaM bind	Pf apPOL inh
O=C(NCCc1ccccc1)c1ccc2c(c1)NC(=O)C1CCCCN21 (stereo not drawn)	i	i
Cc1c(Cl)cccc1NC(=O)CN1CCc2ccccc2C1C(=O)N1CCC(C)CC1 (stereo not drawn)	69	i
COc1ccc(CNCc2cc3c(cc2[N+](=O)[O-])OCO3)cc1	i	i
O=C(c1ccc(Cl)cc1)N(c1ccc(Cl)cc1)C1C=CS(=O)(=O)C1 (stereo not drawn)	i	i
Cc1cccc(Nc2nc(C)c(C(=O)N3CCN(c4ccccc4)CC3)s2)n1	i	i
CCOc1cc(/C=C2/SC(=Nc3ccccc3)NC2=O)ccc1O	i	i
O=C(NCc1cccnc1)C1CCN(Cc2cc3ccccc3n2Cc2ccccc2)CC1	68.1	i
CCNc1cc(N2CCCC(CCC(=O)NCCc3cccs3)C2)ncn1 (stereo not drawn)	i	i
Cc1[nH]nc(-c2ccccc2Cl)c1NC(=O)C1CCCC1	i	i
Cc1cc(NC(=O)c2ccc(S(C)(=O)=O)cc2)no1	i	i
O=C(Nc1ccc([N+](=O)[O-])cc1)C1CCN(S(=O)(=O)c2ccccc2)CC1	i	i
CCCNC(=O)c1sc2c(Cl)c(OC)ccc2c1Cl	100.3	i
Cc1cc(N2CCN(C)CC2)nc2ccc(NC(=O)/C=C/c3cccs3)cc12	76	i
COc1cccc(CNC(=O)C2(C)CCCN(C(=O)NCc3ccc(F)cc3)C2)c1 (stereo not drawn)	i	i
Cc1nc(C)c(Cc2ccccc2C)c(N2CCN(C(=O)C(C)C)CC2)n1	i	i
Cc1ccc(O)c(NC(=O)c2nn3c(c2Cl)NC(c2ccccc2)CC3C(F)(F)F)c1 (stereo not drawn)	54.0	i
COc1ccc(C2=NN(CN3C(=O)C(=O)c4ccccc43)C(c3ccccc3Cl)C2)cc1 (stereo not drawn)	76	i
CCCN1C(=O)/C(=C\c2nc3ccccc3c(=O)n2-c2ccccc2[N+](=O)[O-])c2ccccc21	i	i

Bioassay records: PubChem BioAssay, University of Kansas High Throughput Screening Laboratory
